Laboratory results reported in PubChem BioAssay AID1745849 (National Center for Advancing Translational Sciences (NCATS), 2022).
Out of some 2,100 compounds screened, about 320 (15%) were called active. Not shown: some 52% with an inconclusive outcome. The call rests on the fitted dose curve; in most records, active means well fitted cell-killing curve with a large enough effect; inconclusive means small, poorly fitted or top-dose-only effect, or effect the other way; inactive means flat fitted curve, though single readings scatter. Some of the results follow. Where a call stands in place of a potency, no number is given.

Assay: Viability Counterscreen for CMV-Luciferase Assay of Inhibitors of ATXN expression; further: nearly all actives have a fitted effect of over 55% in size
Settings: HEK-293 CMV-luciferase cells viability, protease fluorescence, 24 h
Summary of the method: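 Dosing on CMV-luciferase HEK-293 cells for 24 hr, 37 °C. Luminescence read with SteadyGlo; cytotoxicity measured first as Gly-Phe-AFC protease fluorescence, 25 uM final substrate, 30 min.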
Potency means the concentration at half of the fitted maximal effect.

| Structure (SMILES) | Potency |
| --- | --- |
| FC(F)(F)c1ccc(N2CCN(c3cc(-c4ccccc4)nc4ncnn34)CC2)nc1 | inactive |
| Cc1ccn2c(Nc3ccccc3C)c(-c3ccccn3)nc2c1 | 8.91 µM (active) |
| CCC(=O)OC1(C(C)=O)CCC2C3CCC4=CC(=O)CCC4(C)C3CCC21C (stereo unspecified) | inactive |
| COc1cccc(OC)c1C(=O)OCC(=O)NC(=O)NCc1ccccc1 | inactive |
| CCOc1ccc(S(=O)(=O)NCCC(=O)N2CC=C(c3ccccc3)CC2)cc1 | inactive |
| OC(c1ccccc1)(c1nc(-c2cc3ccccc3o2)cs1)C(F)(F)F (stereo unspecified) | inactive |
| Cc1ccnc(NC(=O)CCCc2c[nH]c3ccccc23)c1 | inactive |
| O=C(Nc1nnc(C2CC2)o1)c1ccc(S(=O)(=O)N2CCCc3ccccc32)cc1 | 11.2 µM (active) |
| O=[N+]([O-])c1c(Nc2ccccn2)cc(Cl)c2nonc12 | 11.2 µM (active) |
| CC(C)C(=O)Nc1ccc(C(=O)N/N=C/c2cc(Br)cc(Br)c2O)cc1 | inactive |
| Cc1nn(-c2ccccc2)c(N2CCCC2)c1/C=N/NC(=O)c1cc2ccccc2cc1O | inactive |
| COc1ccc2nc(C)cc(NCc3ccc(F)cc3)c2c1 | inactive |
| Cc1ccc(S(=O)(=O)N2CCc3ccccc3CC2)cc1 | inactive |
| Cc1ncc(CO)c(/C=N/NC(=O)c2cccc(S(=O)(=O)N3CCCC3)c2)c1O | inactive |
| CC(C)(C)c1ccc(OCCCC(=O)NNC(=O)c2ccccc2O)cc1 | 25.1 µM (active) |
| O=C(C1CCC(CNS(=O)(=O)c2cccs2)CC1)N1CCN(c2ccc(F)cc2)CC1 (stereo unspecified) | inactive |
| C=CCn1c(C)c(/C=C/c2cc[n+](C)cc2)c2ccccc21 | inactive |
| Cc1onc(-c2ccccc2)c1C(=O)N/N=C/c1c[nH]c2ccccc12 | inactive |
| O=C1c2cccc3cc([N+](=O)[O-])cc(c23)C(=O)N1CCN1CCCC1 | 1.58 µM (active) |
| COc1ccc(-c2csc(N(CCCN3CCOCC3)C(=O)c3ccco3)n2)cc1 | inactive |
| Cc1cccc(N2CCN(C(=O)CNC(=O)Cc3ccccc3)CC2)c1C | inactive |
| O=C(Cc1coc2cc3c(cc12)CCC3)OCC(=O)N1CCCC1=O | inactive |
| CC(=O)c1ccc(NC(=O)COC(=O)c2c3c(nc4ccccc24)/C(=C\c2cccs2)CCC3)cc1 | inactive |

| Structure (SMILES) | Potency |
| --- | --- |
| Cc1cccc(/C=N/NC(=O)c2c(-c3ccccc3)noc2C)c1O | inactive |
| CN1OC[C@@H]2CN[C@H](c3ccc(-c4cc5ccccc5o4)cc3)C[C@@H]21 | inactive |
| C=CCn1cnc2c(c1=O)c1nc3ccccc3nc1n2/N=C/c1cc(OC)c(OC)c(OC)c1 | 11.2 µM (active) |
| CC(=O)N1c2ccc(S(=O)(=O)N3CCC(C(=O)N4CCN(c5ccc(Cl)cc5)CC4)CC3)cc2CC1C (stereo unspecified) | inactive |
| CC(C)(C)c1ccc(Oc2ccc(N)cc2)cc1 | inactive |
| O=C(Nc1nc(-c2ccccn2)cs1)c1cc(Cl)ccc1[N+](=O)[O-] | 3.16 µM (active) |
| O=C(NCc1cc(C(F)(F)F)ccc1Cl)c1cccc2c1C(=O)c1ccc(N3CCOCC3)cc1S2(=O)=O | inactive |
| O=C(/C=C/c1ccc(Cl)cc1)Nc1ccc(CN2CCOCC2)cc1 | inactive |
| Cc1ccc(-c2cc(-c3ccccc3)nc(NN)n2)cc1 | inactive |
| CCN(CC)S(=O)(=O)c1ccc(N/N=C/c2cc(OC)ccc2O)nc1 | inactive |
| O=C(N/N=C/c1ccccc1O)/C(=C/c1ccccc1)CCO | inactive |
| COc1ccc(CNCCC(c2ccc(OC(C)C)cc2)c2ccccc2OC)cc1 (stereo unspecified) | inactive |
| COc1ccccc1-n1c(-c2ccccc2)c[n+]2c1CCc1ccccc1-2 | 10 µM (active) |
| CCn1c(C)cc(C(=O)CN2C(=O)c3ccccc3S2(=O)=O)c1C | inactive |
| O=C(N/N=C\c1ccc([N+](=O)[O-])s1)c1cncc(Br)c1 | 10 µM (active) |
| Cc1cc(/C=N/n2c(COc3ccccc3)nc3ccccc3c2=O)c(O)c([N+](=O)[O-])c1 | 12.6 µM (active) |
| Cc1ccc(NC(=O)CSc2ccc(Br)cc2)cc1S(=O)(=O)N1CCOCC1 | inactive |
| NNc1ncnc2scc(-c3ccc(Cl)cc3)c12 | inactive |
| CC1(C(=O)NCc2ccco2)CCN1C(=O)C1(c2ccccc2)CC1 (stereo unspecified) | inactive |
| O=C(Nc1cccc(Cl)c1)c1ccc2c(c1)SC1=NS(=O)(=O)CCN12 | inactive |
| O=C(NCc1ccccc1C(F)(F)F)c1cccc2c1C(=O)c1ccc(N3CCC(N4CCCCC4)CC3)cc1S2(=O)=O | inactive |
| Clc1c(Cl)c(Cl)c2n[nH]nc2c1Cl | inactive |
| Cc1cccc(/C=C/C(=O)c2ccc([N+](=O)[O-])o2)c1 | 3.16 µM (active) |

| Structure (SMILES) | Potency |
| --- | --- |
| Cc1ccc(-n2cccn2)c(CN2CCCC(C(=O)c3ccc4c(c3)OCO4)C2)c1 (stereo unspecified) | inactive |
| NS(=O)(=O)c1ccc(CCNC(=O)COC(=O)/C=C/c2cc(Br)ccc2F)cc1 | inactive |
| CCOC(=O)N1CCN(Cc2cc(Cl)c3cccnc3c2O)CC1 | inactive |
| Cc1cc(C(=O)CN2C(=O)c3ccccc3S2(=O)=O)c(C)n1CC1CCCO1 (stereo unspecified) | inactive |
| CC(Nc1ccccc1CO)C(=O)Nc1cccc(Cl)c1Cl (stereo unspecified) | inactive |
| N#Cc1cc2cc3c(cc2nc1SCC(=O)N1CCOCC1)OCCO3 | inactive |
| Cc1cccc(OCCCC(=O)Nc2nccs2)c1 | inactive |
| Cn1c(SCC(=O)N/N=C/c2ccc([N+](=O)[O-])s2)nnc1-c1ccccc1 | 20 µM (active) |
| Cc1ccc(CN2CCC(c3nc4ccc(Cl)cc4[nH]3)CC2)cc1 | inactive |
| CC(C)N(Cc1ccccc1)C(=O)/C=C/c1ccccc1[N+](=O)[O-] | inactive |
| CC[C@]12c3[nH]c4ccc(Cl)cc4c3CCN1C(=O)[C@@H](CC(=O)NCC13CC4CC(CC(C4)C1)C3)C[C@@H]2C(=O)N1CCN(C(=O)c2ccco2)CC1 | 3.16 µM (active) |
| NC1=NC[C@H](Cc2ccccc2)N1CCCCC1CCCCC1 | inactive |
| Cc1ccc2c(Cl)cc(Cl)c(O)c2n1 | inactive |
| CCn1c(-c2ccc(C)cc2)nn(CC(=O)NCCc2ccccc2)c1=S | inactive |
| COc1ccc(CCn2c(C)cc(C(=O)CSc3nc(N)cc(=O)[nH]3)c2C)cc1 | inactive |
| c1ccc(-c2cc3c(N4CCN(c5ccccc5)CC4)ncnc3s2)cc1 | inactive |
| CC(=O)C(=Cc1cccc(C#N)c1)C(=O)c1ccccc1 | 22.4 µM (active) |
| C=CCOC(=O)C1=C[C@@H](c2ccc3c(c2)OCO3)C[C@@H](OCCCCO)O1 | inactive |
| Cc1cccc2c1-c1sc(C(=O)Nc3ccccc3N3CCN(C)CC3)cc1CO2 | 22.4 µM (active) |
| COc1cc2c(O)c3c(c(-c4ccc5c(c4)OCO5)c2cc1OC)C(=O)OC3 | inactive |
| Cc1cc(C)c(C(=O)N2CCCC(N3CCN(c4cccc(C(F)(F)F)c4)CC3)C2)o1 (stereo unspecified) | inactive |
| Cc1ccc(C)c(/C=C/C(=O)c2ccccc(=O)c2O)c1 | 20 µM (active) |
| O=C(Cn1cnc([N+](=O)[O-])c1)Nc1cc(Oc2ccc(Cl)cc2Cl)cc([N+](=O)[O-])c1 | inactive |

| Structure (SMILES) | Potency |
| --- | --- |
| Nc1ccc(Oc2ccccc2-c2ccccc2)cc1 | inactive |
| CCOc1ccc(NCc2cccn2-c2nnc(N3CCC(C(=O)NCCCN4CC(C)CC(C)C4)CC3)s2)cc1 (stereo unspecified) | inactive |
| O=C(NCC1CCCO1)c1cccc(Oc2ccc([N+](=O)[O-])cc2Cl)c1 (stereo unspecified) | inactive |
| COc1cccc(C(=O)Nc2nc(-c3ccc(S(=O)(=O)N4CCOCC4)cc3)cs2)c1 | inactive |
| CC(C)(C)c1ccc(Oc2ccc(N)cn2)cc1 | inactive |
| Cc1ccccc1C(=O)/C(C#N)=N/Nc1c(C)n(C)n(-c2ccccc2)c1=O | 10 µM (active) |
| O=C(N/N=C/c1cc(Br)ccc1OC(=O)c1ccc(Br)cc1)c1ccncc1 | inactive |
| Cc1cccc(N2CCN(S(=O)(=O)c3ccc4c(c3)C(C)(C)C(=O)N4C)CC2)c1C | inactive |
| O=C(Nc1ccc(NC(=O)c2cccs2)cc1)c1ccc2c(c1)OCO2 | inactive |
| COC(=O)C1=C(C)N(Cc2ccccc2)C(=NCCc2cccnc2)N[C@H]1c1ccc(Br)cc1 | 20 µM (active) |
| COc1ccc(NC2=NCC(Cc3ccc(Br)cc3)S2)cc1 (stereo unspecified) | inactive |
| COCCCn1c(-c2ccc(S(=O)(=O)N3CCOCC3)cc2)csc1=Nc1ccccc1 | inactive |
| CCN(CC)c1ccc(C(=O)N/N=C/c2ccccc2OC(F)F)cc1 | inactive |
| CCCN(CCC)S(=O)(=O)c1ccc(C(=O)Nc2nnc(-c3cc(OC)cc(OC)c3)o2)cc1 | 7.08 µM (active) |
| O=C(N/N=C/c1cc([N+](=O)[O-])ccc1O)c1cc(-c2ccccc2)nc2ccccc12 | 2.51 µM (active) |
| O=C(c1ccco1)N1CCN(c2ncnc3scc(-c4cccs4)c23)CC1 | inactive |
| Cn1c(/C=C/c2cccc([N+](=O)[O-])c2)c([N+](=O)[O-])c(=O)n(C)c1=O | 14.1 µM (active) |
| Nc1c(C(=O)NCc2ccccc2)c2nc3ccccc3nc2n1-c1ccc2c(c1)OCO2 | inactive |
| COc1ccc(Cl)cc1C(=O)Nc1ccccc1N1CCN(C(=O)C(C)C)CC1 | inactive |
| Cn1c(/C=C/c2ccc(Cl)cc2Cl)c([N+](=O)[O-])c(=O)n(C)c1=O | 10 µM (active) |
| O=C(C1CCC(CNS(=O)(=O)c2cccc3nsnc23)CC1)N1CC=C(c2ccccc2)CC1 (stereo unspecified) | inactive |
| CN(C)CCC(c1ccc(Br)cc1)c1ccccn1 (stereo unspecified) | inactive |
| NNc1ncnc2sc3c(c12)CCC3 | inactive |

| Structure (SMILES) | Potency |
| --- | --- |
| CCOc1ccc(NC(=O)Nc2nnc(CC(=O)NCc3ccccc3)s2)cc1 | inactive |
| O=C(N/N=C1\CCCc2c1[nH]c1ccc(Cl)cc21)c1ccncc1 | inactive |
| NC(=O)c1cccc(Nc2nc(C(N)Cc3ccc(C(F)(F)F)cc3)cs2)n1 (stereo unspecified) | inactive |
| N#C/C(=C\C=C\c1ccccc1[N+](=O)[O-])C(=O)NCc1ccccc1 | 3.16 µM (active) |
| C/C(=N\NC(=O)c1cc(-c2cccnc2)nc2ccccc12)c1ccc(O)cc1O | inactive |
| COc1ccc(-c2csc(NC(=O)c3ccccc3NS(=O)(=O)c3ccc(F)c(F)c3)n2)cc1 | 2.24 µM (active) |
| O=c1cc(-c2ccncc2)oc2c1ccc1ccccc12 | inactive |
| Cc1[nH]n(-c2ccccc2)c(=O)c1C=Nc1cccc2cccnc12 | inactive |
| Nn1cnnc1N/N=C/c1cc(Br)cc(Br)c1O | inactive |
| CCn1c2ccccc2c2cc(NC(=O)COC(=O)C3CCC(=O)N3)ccc21 (stereo unspecified) | inactive |
| CC(=O)c1cccc(NC(=O)C2Cc3c(-c4cccc(C(C)=O)c4)ccnc3O2)c1 (stereo unspecified) | inactive |
| NNC(=O)/C(=N/Nc1ccccc1)S(=O)(=O)c1ccc(Cl)cc1 | 10 µM (active) |
| CS(=O)(=O)N(CC(O)CON=C1c2ccccc2-c2ccccc21)c1ccc(F)cc1 (stereo unspecified) | inactive |
| Cc1cc(=O)oc2c1c(C)nn2-c1cccc(Cl)c1 | inactive |
| O=S(=O)([N-]c1nc2ccccc2nc1-[n+]1ccc(Cc2ccccc2)cc1)c1ccc(Br)s1 | 3.55 µM (active) |
| CC(C)C[C@H](NC(=O)c1[nH]cnc1C(=O)Nc1ccc(CNC(=O)OC(C)(C)C)cc1)C(=O)OCc1ccccc1 | inactive |
| Cc1cc(C)nc(NNS(=O)(=O)c2ccc(F)c(Cl)c2)n1 | inactive |
| COC(=O)c1ccc(N2CCOCC2)c(NC(=O)Nc2cccc(OC)c2)c1 | inactive |
| Cc1cccc(OCCn2cc(/C=N/NC(=O)c3ccncc3)c3ccccc32)c1 | inactive |
